Values without a mark were called inactive.
system: Sporothrix brasiliensis CBS 133006; test: growth inhibition relative to untreated control; higher = more growth inhibition (more antifungal activity), active = 80 or more; extreme values may be limits of the assay; conditions: 1 µM; 48 h
Summary of the method: (§1)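 Yeast-form cells of the reference isolates (grown 7 days in brain heart infusion broth with 2% glucose at 36°C) were exposed at 1 x 10^5 CFU/ml to library compounds at a final 1 μM for 48 h at 35°C in 5% CO2. Growth was checked by visual inspection under an inverted light microscope and quantified by spectrophotometric readings. The value is percent growth inhibition relative to untreated control. Runs were in quadruplicate.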

Point of comparison: `Nc1ncnc2[nH]nc(Cc3cccc4ccccc34)c12`, growth inhibition 6.25%. Against it:
- Cn1c(=O)c2c(S(C)(=O)=O)snc2n(C)c1=O — higher, 9%
- N#Cc1nc(-c2ccccc2F)oc1NCCc1ccccc1 — lower, 3.75%
- Cc1ccc(NC(=O)c2cc(S(=O)(=O)NC(C)(C)C)ccc2C)nc1 — lower, 4.25%
- CCS(=O)(=O)N(Cc1ccco1)Cc1cc2ccc(C)cc2nc1O — lower, 2.5%
- FC(F)(F)c1ccc(N(c2cccnc2)C2CCN(c3ccc(C(F)(F)F)cn3)CC2)cc1 — lower, 0%
- NC(=O)c1cc(-c2ccsc2)ccc1OCCOc1ccccc1 — higher, 7.25%
- O=C(Nc1ccc(N2CCNCC2)nc1)c1oc(-c2ccccc2)nc1C(F)(F)F — higher, 15.2%
- O=C(NCc1cc(Cl)cc(Cl)c1)c1c(C(F)(F)F)nc2ccccn12 — higher, 21.5%
- Cc1[nH]c2cc(F)cc(F)c2c(=O)c1-c1ccc(Oc2ccc(OC(F)(F)F)cc2)cc1 — lower, 2.25%
- CC(C)(C)n1nc(-c2ccccc2)c2c(N)ncnc21 — lower, 0%
- CCCNC(=O)N1CCC2(CC1)CC(=O)c1cc(C)ccc1O2 — lower, 2.25%
- CC[C@@H](CO)NCCN[C@@H](CC)CO — higher, 6.75%
- COc1cccc(OC)c1C(=O)Nc1ccc(Cl)c(-c2nc3ccccc3s2)c1 — higher, 7.75%
- CCN(CC)CCCN1CCN(C(=O)c2cccc(-c3noc(C(F)(F)F)n3)c2)CC1 — higher, 25%
- Cc1cc(C)nc(-n2nc(C)cc2Nc2ccccc2)n1 — higher, 17.2%
- CCc1ccc(C(NCc2nc(N)nc(N(C)C)n2)C(C)C)cc1 (stereo not drawn) — lower, 0%
- CN1CCCN(C(c2ccccc2)c2ccc(Cl)cc2)CC1 (stereo not drawn) — lower, 6%
- CC(=O)N(CCN(C(=O)c1ccc(F)cc1)c1ccccc1)c1ccccc1 — higher, 13%
- CCCCc1ccc(C(=O)Nc2nccc3ccccc23)nc1 — higher, 23.5%
- Nc1ncc(Br)cc1-c1nc2cc(Cl)cnc2[nH]1 — higher, 12%
- Cc1cc(C)n(-c2ccc(NC(=O)C3CCN(Cc4cnc(C)s4)CC3)cc2)n1 — lower, 5.5%
- c1ccc(-c2[nH]c3ccccc3c2C(c2ccccn2)N2CCCC2)cc1 (stereo not drawn) — lower, 4.25%
- O=C(COc1cccc(F)c1)Nc1nc(-c2ccccn2)cs1 — higher, 22.5%
- CC[C@@H]([C@H](C)O)n1ncn(-c2ccc(N3CCN(c4ccc(OC[C@@H]5CO[C@@](Cn6cncn6)(c6ccc(F)cc6F)C5)cc4)CC3)cc2)c1=O — higher, 73%
- O=C(NCCc1ccccc1)c1cc(-c2cccnc2)cnc1NCC1CC1 — lower, 0%
- Cc1nc(-c2ccccn2)nc(N2CCC(Cc3ccccc3)C2)c1Cl (stereo not drawn) — higher, 63%
- CC(=O)Nc1ccc(-c2noc(CC3CCCN(Cc4cccc(F)c4C)C3)n2)cc1 (stereo not drawn) — higher, 10.2%
- CCc1cc(=O)n(C)c(SC(C)C(=O)Nc2ccc(F)cc2)n1 (stereo not drawn) — higher, 9.25%
- Cc1noc(C)c1C(=O)N1CCCC(c2[nH]c3c(C)cccc3c2-c2ccncc2)C1 (stereo not drawn) — higher, 7.5%
- Cc1cc(Cl)ccc1NC(=O)CCc1ccc(S(=O)(=O)NCC(C)C)cc1 — higher, 9.75%
- CS(=O)(=O)Cc1nc2ccccc2oc1=O — higher, 21.8%
- Cc1cc2ccccc2n1CC(=O)N1CC(C(=O)N2CCCCC2)Oc2ccccc21 (stereo not drawn) — higher, 14.8%
- NC(=O)c1cc(Br)ccc1OCCOc1ccccc1 — higher, 23.5%
- CCCCOC(=O)Nc1cc2nc(C3CCCCC3)[nH]c2cc1N1CCCC1 — higher, 11%
- C[C@]1(O)C[C@@H](c2nc(-c3ccc4ccc(-c5ccccc5)nc4c3)c3c(N)nccn32)C1 — lower, 6%
- CN1CCN(CCCOc2ncc(Nc3ncc(-c4ccc(C(F)(F)F)c(F)c4)nc3C(N)=O)cn2)CC1 — higher, 12.5%
- CS(=O)(=O)N1CCC(CCn2nc(Cc3cccc4ccccc34)c3c(N)ncnc32)CC1 — lower, 5.5%

In the case of `CC(C)(C)[C@H]1CC[C@H](CC2=C(O)C(=O)c3ccccc3C2=O)CC1`, the growth inhibition is reported as 88% (active).

system: Sporothrix schenckii ATCC 32286; test: as above; conditions: 1 µM; 48 h
Summary of the method: as §1

Point of comparison: `CC(C)(C)[C@H]1CC[C@H](CC2=C(O)C(=O)c3ccccc3C2=O)CC1`, growth inhibition 14%. Against it:
- Cn1c(=O)c2c(S(C)(=O)=O)snc2n(C)c1=O — lower, 13.2%
- N#Cc1nc(-c2ccccc2F)oc1NCCc1ccccc1 — lower, 0%
- Cc1ccc(NC(=O)c2cc(S(=O)(=O)NC(C)(C)C)ccc2C)nc1 — lower, 0%
- CCS(=O)(=O)N(Cc1ccco1)Cc1cc2ccc(C)cc2nc1O — lower, 2%
- FC(F)(F)c1ccc(N(c2cccnc2)C2CCN(c3ccc(C(F)(F)F)cn3)CC2)cc1 — lower, 0%
- NC(=O)c1cc(-c2ccsc2)ccc1OCCOc1ccccc1 — lower, 12.2%
- O=C(Nc1ccc(N2CCNCC2)nc1)c1oc(-c2ccccc2)nc1C(F)(F)F — lower, 13.5%
- O=C(NCc1cc(Cl)cc(Cl)c1)c1c(C(F)(F)F)nc2ccccn12 — lower, 11.2%
- Cc1[nH]c2cc(F)cc(F)c2c(=O)c1-c1ccc(Oc2ccc(OC(F)(F)F)cc2)cc1 — lower, 9.5%
- CC(C)(C)n1nc(-c2ccccc2)c2c(N)ncnc21 — lower, 9%
- CCCNC(=O)N1CCC2(CC1)CC(=O)c1cc(C)ccc1O2 — lower, 2.25%
- CC[C@@H](CO)NCCN[C@@H](CC)CO — lower, 12.2%
- COc1cccc(OC)c1C(=O)Nc1ccc(Cl)c(-c2nc3ccccc3s2)c1 — lower, 0.75%
- CCN(CC)CCCN1CCN(C(=O)c2cccc(-c3noc(C(F)(F)F)n3)c2)CC1 — lower, 0%
- Cc1cc(C)nc(-n2nc(C)cc2Nc2ccccc2)n1 — lower, 1%
- CCc1ccc(C(NCc2nc(N)nc(N(C)C)n2)C(C)C)cc1 (stereo not drawn) — lower, 8.75%
- CN1CCCN(C(c2ccccc2)c2ccc(Cl)cc2)CC1 (stereo not drawn) — lower, 6.5%
- CC(=O)N(CCN(C(=O)c1ccc(F)cc1)c1ccccc1)c1ccccc1 — lower, 0%
- CCCCc1ccc(C(=O)Nc2nccc3ccccc23)nc1 — lower, 1%
- Nc1ncc(Br)cc1-c1nc2cc(Cl)cnc2[nH]1 — higher, 19.2%
- Cc1cc(C)n(-c2ccc(NC(=O)C3CCN(Cc4cnc(C)s4)CC3)cc2)n1 — lower, 1.25%
- c1ccc(-c2[nH]c3ccccc3c2C(c2ccccn2)N2CCCC2)cc1 (stereo not drawn) — lower, 12.2%
- O=C(COc1cccc(F)c1)Nc1nc(-c2ccccn2)cs1 — lower, 8.75%
- O=C(NCCc1ccccc1)c1cc(-c2cccnc2)cnc1NCC1CC1 — lower, 0%
- Cc1nc(-c2ccccn2)nc(N2CCC(Cc3ccccc3)C2)c1Cl (stereo not drawn) — lower, 13%
- CC(=O)Nc1ccc(-c2noc(CC3CCCN(Cc4cccc(F)c4C)C3)n2)cc1 (stereo not drawn) — lower, 0.5%
- CCc1cc(=O)n(C)c(SC(C)C(=O)Nc2ccc(F)cc2)n1 (stereo not drawn) — lower, 13.5%
- Cc1noc(C)c1C(=O)N1CCCC(c2[nH]c3c(C)cccc3c2-c2ccncc2)C1 (stereo not drawn) — the same, 14%
- Cc1cc(Cl)ccc1NC(=O)CCc1ccc(S(=O)(=O)NCC(C)C)cc1 — lower, 0%
- CS(=O)(=O)Cc1nc2ccccc2oc1=O — lower, 4.75%
- Cc1cc2ccccc2n1CC(=O)N1CC(C(=O)N2CCCCC2)Oc2ccccc21 (stereo not drawn) — lower, 10.8%
- NC(=O)c1cc(Br)ccc1OCCOc1ccccc1 — lower, 1.25%
- CCCCOC(=O)Nc1cc2nc(C3CCCCC3)[nH]c2cc1N1CCCC1 — lower, 0%
- Nc1ncnc2[nH]nc(Cc3cccc4ccccc34)c12 — lower, 0%
- C[C@]1(O)C[C@@H](c2nc(-c3ccc4ccc(-c5ccccc5)nc4c3)c3c(N)nccn32)C1 — higher, 23%
- CN1CCN(CCCOc2ncc(Nc3ncc(-c4ccc(C(F)(F)F)c(F)c4)nc3C(N)=O)cn2)CC1 — lower, 0%
- CS(=O)(=O)N1CCC(CCn2nc(Cc3cccc4ccccc34)c3c(N)ncnc32)CC1 — the same, 14%

With `CC[C@@H]([C@H](C)O)n1ncn(-c2ccc(N3CCN(c4ccc(OC[C@@H]5CO[C@@](Cn6cncn6)(c6ccc(F)cc6F)C5)cc4)CC3)cc2)c1=O` the growth inhibition was 88.5% (active).
